Bioassay records from PubChem.
Shown are actives, neighbours in structure and some others; about 8.1% of the full set was active somewhere.
ClpP mod = qHTS Assay for Activators of ClpP. ATP-dependent Clp protease proteolytic subunit (Bacillus subtilis (strain 168)), P80244. purified B. subtilis ClpP, FRET peptide cleavage, 20 min. Potency, µM (titrated, usually from 57.5 µM). 340,000 tested, 1.9% active; active = well fitted falling curve with a large enough effect; inconclusive = small, poorly fitted or top-dose-only effect; inactive = no such curve, though single readings can be large or run the other way; also: the source files actives as falling curves though it sought activators and does not explain the sign; nearly all actives have a fitted effect of over 65% in size
Target sequence (P80244 whole entry, looked up): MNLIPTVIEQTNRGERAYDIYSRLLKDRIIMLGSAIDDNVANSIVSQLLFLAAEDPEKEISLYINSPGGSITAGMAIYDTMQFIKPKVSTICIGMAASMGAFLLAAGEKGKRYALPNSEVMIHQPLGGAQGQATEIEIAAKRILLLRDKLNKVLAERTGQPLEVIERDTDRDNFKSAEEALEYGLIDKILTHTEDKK
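FRET quenching reversal measured ClpP activation: 10 microg/mL B. subtilis ClpP at pH 8 with the FRET-FV decapeptide, read at 430 nm after 320 nm excitation. The 20-min minus 0-min signal was scaled between DMSO/no-enzyme wells and ADEP (5.8 microM final).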
PINK1 modulator = changes PINK1 expression; PINK1 immunofluorescence, high-content cytometry, 24 h; Potency, µM (top dose mostly 76.6 µM), hits mostly activators; 410,000 tested, 0.2% active; AID 624263; active = well fitted activation curve with a large enough effect; inconclusive = small, poorly fitted or top-dose-only effect; cell line not stated here; also: nearly all actives have a fitted effect of over 65% in size
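A stable cell line was treated with compounds at 5 concentrations for 24 hours, with CCCP as control. PINK1 levels and mitochondrial localization were measured by immunofluorescence with mitochondrial, cell and nuclear markers after fixation, read by laser-scanning cytometry.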
Epigenetic derep = regulators of epigenetic silencing causing reporter derepression in mouse cells; murine LDR cells, GFP reporter derepression, 30 h; Potency, µM (series often up to 53.9 µM), most hits filed as activators; 280,000 tested, 0.2% active; AID 1865; also: nearly all actives have a fitted effect of over 60% in size
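Murine LDR cells carrying a silenced, genomically integrated CMV-driven GFP reporter were exposed to compound for 30 hours at 37 C. After PBS washes, GFP-positive cells (20–120 um objects) were counted by laser-scanning microplate cytometry.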
Sfp inh = Sfp phosphopantetheinyl transferase inhibition; Biochemical Sfp PPTase activity, qHTS; Potency, µM, actives largely listed as inhibitors; 310,000 tested, 3.5% active;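 also: the enzyme is Sfp with the accession as filed and its product quenches rhodamine fluorescence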
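Fluorescence-quenching assay with 15 nM Sfp, 5 uM rhodamine-CoA and 12.5 uM BHQ-2-labelled ybbR peptide in pH 7.6 Hepes/MgCl2 buffer. Enzyme was pre-incubated with compound for 15 min at room temperature. Rate was taken from the 30-min fluorescence change (525/598 nm).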
VP16 counter = inhibits Gal4-VP16 luciferase reporter, ROR gamma counter-screen; Drosophila S2 Gal4-VP16 UAS-luciferase, luminescence, 20 h; Potency, µM (top dose mostly 53.6 µM), hits mostly inhibitors; 310,000 tested, 3.5% active;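 also: Gal4-VP16 expression switched on by copper sulfate through the metallothionein promoter; nearly all actives have a fitted effect of over 50% in size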
RORg inh = ROR gamma (mouse) transcription inhibition | P51450 | Drosophila S2 Gal4-RORgamma UAS-luciferase reporter, 20 h | Potency, µM (series often up to 53.6 µM), usual class: inhibitors | 310,000 tested, 5.4% active; also: nearly all actives have a fitted effect of over 60% in size
Target sequence (P51450 whole entry, looked up, the tested form may be a part): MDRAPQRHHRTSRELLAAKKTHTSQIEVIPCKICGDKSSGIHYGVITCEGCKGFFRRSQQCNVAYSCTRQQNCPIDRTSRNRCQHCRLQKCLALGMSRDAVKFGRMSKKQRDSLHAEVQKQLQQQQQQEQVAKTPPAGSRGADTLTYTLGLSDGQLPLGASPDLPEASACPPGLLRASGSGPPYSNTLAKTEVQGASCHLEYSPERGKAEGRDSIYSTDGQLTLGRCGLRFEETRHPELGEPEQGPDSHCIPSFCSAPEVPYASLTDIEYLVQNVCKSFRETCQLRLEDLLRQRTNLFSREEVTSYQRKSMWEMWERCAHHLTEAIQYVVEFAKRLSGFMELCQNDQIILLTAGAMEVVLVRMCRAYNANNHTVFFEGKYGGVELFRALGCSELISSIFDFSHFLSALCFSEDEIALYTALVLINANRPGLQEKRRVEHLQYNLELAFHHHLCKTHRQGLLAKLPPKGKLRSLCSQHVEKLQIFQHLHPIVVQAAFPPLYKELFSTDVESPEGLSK
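Stably transfected Drosophila Schneider cells are the test system, with ROR gamma fused to Gal4 and luciferase under UAS control; luminescence is read after 20 hr of 700 uM copper sulfate induction at ambient temperature.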
Each line names hits and unclear results; the compound was inactive in the other large screens. Unless noted, calls follow the shape of the dose curve; as a rule, active = well fitted curve in the direction sought with a large enough effect; inconclusive = small, poorly fitted or top-dose-only effect, or another doubt; inactive = no such curve, though single readings can be large; an effect the other way counts as inactive or inconclusive.

CCCCCC(O)CCc1n[nH]c(=S)n1-c1ccccc1 (stereo not drawn)	RORg inh 6.3µM
CN1C(=O)Cc2cc(S(=O)(=O)CCC(=O)N3CCN(c4ccc(Cl)cc4)CC3)ccc21	none (no result: Sfp inh, VP16 counter, RORg inh)
CN1CCN(C(=O)CCCN2C(=O)/C(=C/c3cccc(Br)c3)SC2=S)CC1	RORg inh inconclusive (no result: ClpP mod, Epigenetic derep)
CCOC(=O)[C@H](CCc1ccccc1)N[C@@H](C)C(=O)N1C(=O)N(C)C[C@H]1C(=O)O	none (no result: ClpP mod, PINK1 modulator, Epigenetic derep)
COc1cc(CN2CCC3(CCC(CNC(=O)c4cc(C)nn4C)O3)CC2)ccc1F (stereo not drawn)	none (no result: ClpP mod, Epigenetic derep, Sfp inh, VP16 counter, RORg inh)
COc1cc(NC(=S)NC(=O)c2cccs2)ccc1NC(=O)C(C)C	VP16 counter inconclusive, RORg inh 13µM
COc1ccc(C)cc1N/C(N)=N/c1nc(C)cc(C)n1	none
CCOc1cc(/C=C2/C(=O)ON=C2C)ccc1OCc1ccccc1	VP16 counter inconclusive, RORg inh inconclusive (no result: ClpP mod)
c1csc(C2Nc3ccccc3-c3nc4ccccc4n32)c1 (stereo not drawn)	none
O=C(NN=C1c2ccccc2-c2ccccc21)c1cccc(Br)c1	VP16 counter 3.16µM, RORg inh 1.78µM
COC(=O)c1c(NC(=O)c2c(OC)cccc2OC)sc2c1CCCC2	ClpP mod inconclusive (no result: Sfp inh, VP16 counter, RORg inh)
Cc1ccc(OCC(O)Cn2c3ccccc3c3ccccc32)cc1 (stereo not drawn)	none (no result: PINK1 modulator)
Cc1c(NC2=C(Cl)C(=O)N(c3ccccc3)C2=O)c(=O)n(-c2ccccc2)n1C	Sfp inh inconclusive
CCNc1ncc2nc(-c3ccc(Cl)cc3)c(=O)n(-c3ccccc3)c2n1	PINK1 modulator 12.6µM (no result: ClpP mod, Epigenetic derep)
O=C(C1CCCN(Cc2ccccc2[N+](=O)[O-])C1)N1CCCC1 (stereo not drawn)	ClpP mod 28µM (no result: Epigenetic derep)
Cn1c(CCc2ccc(N)cc2)nc2ccccc21	VP16 counter inconclusive, RORg inh 11µM
CCc1ccc(-c2c(C)sc(NC(C)=O)c2C(N)=O)cc1	Sfp inh 50µM
COc1cccc2[nH]c3c(N4CCCCC4)ncnc3c12	ClpP mod 28µM
CCOC(=O)c1c(C)[nH]c(C)c1S(=O)(=O)NCC(=O)Nc1ccc(C)c(N(C)C)c1	none (no result: Sfp inh, VP16 counter, RORg inh)
CC1(C)Cc2c(sc(NC(=O)COc3cccc4ccccc34)c2C#N)C(C)(C)N1	VP16 counter 5.01µM, RORg inh 8.91µM (no result: ClpP mod)
COc1cc(C(=O)N/N=C(\c2ccccc2)c2ccccn2)cc(OC)c1OC	PINK1 modulator inconclusive, VP16 counter 1.3µM, RORg inh 1.3µM
CCOc1ccc(N2C(=O)CC(Sc3nc(C)cc(C)n3)C2=O)cc1 (stereo not drawn)	none (no result: PINK1 modulator)
O=C(Nc1nnc(SCc2cccnc2)s1)C1CC(=O)N(c2ccc(F)cc2)C1 (stereo not drawn)	none (no result: Epigenetic derep)
O=[N+]([O-])c1cc(S(=O)(=O)Nc2ccccc2)ccc1N1CCN(c2ccc(O)cc2)CC1	Sfp inh 56µM, VP16 counter inconclusive, RORg inh inconclusive
CCOc1cc(CNC(=O)Cn2c(-c3cccs3)cc3cc(F)ccc32)ccc1OC	ClpP mod 25µM, Epigenetic derep inconclusive (no result: Sfp inh, VP16 counter, RORg inh)
Cc1nccn1CCc1n[nH]c(=S)n1Cc1ccccc1	none
COCCN1CCC(CNCc2cn(-c3cc(C)ccc3C)nc2-c2ccccc2)C1 (stereo not drawn)	Sfp inh 50µM, VP16 counter inconclusive, RORg inh inconclusive
CCCCC(=O)Nc1ccc(NC(=S)NC(=O)CCCCl)cc1OC	VP16 counter inconclusive, RORg inh inconclusive
Cc1cccc(-n2c(C)c(-c3ccccc3)[nH]c2=S)c1	Sfp inh 3.5µM, VP16 counter 7.9µM, RORg inh 1.1µM (no result: Epigenetic derep)
Cc1c(C(=O)OCCOC(C)C)[nH]c2c1C(=O)CC(c1ccco1)C2 (stereo not drawn)	Sfp inh inconclusive, RORg inh inconclusive
COc1cccc(C(c2sc3nc(-c4ccco4)nn3c2O)N2CCC(O)CC2)c1 (stereo not drawn)	none (no result: Sfp inh, VP16 counter, RORg inh)
COc1cccc(NC(=O)c2nc(S(C)(=O)=O)ncc2Cl)c1	Sfp inh inconclusive, VP16 counter 5.01µM, RORg inh 3.98µM (no result: Epigenetic derep)
O=[N+]([O-])c1ccc(N2N=C(c3ccco3)CC2c2ccccc2)cc1 (stereo not drawn)	Epigenetic derep inconclusive, Sfp inh 50.1µM
COc1nc(-c2ccccc2)ccc1-c1noc(COc2ccccc2)n1	ClpP mod 10µM
CC(C)c1ccc(S(=O)(=O)N2CCC(N3CCN(Cc4ccccc4)C(=O)C3=O)CC2)cc1	none (no result: Sfp inh, VP16 counter, RORg inh)
NCCCNc1ccc(Br)cn1	none (no result: Epigenetic derep, Sfp inh, VP16 counter, RORg inh)
COC(=O)c1cc2oc3ccccc3c2n1Cc1cccc(C)c1	none (no result: Sfp inh, VP16 counter, RORg inh)
O=C(NCCN1CCCCC1)c1cc2ccccc2[nH]1	ClpP mod 18µM
Cc1cccc(C)c1Nc1nnc(SCc2nc3ccccc3s2)s1	ClpP mod 14µM, Sfp inh inconclusive, VP16 counter inconclusive, RORg inh inconclusive
CC(C)CC(=O)N1CCN(Cc2ccccc2[N+](=O)[O-])CC1	Sfp inh 56µM (no result: ClpP mod)
COc1cccc(N(C)C(=S)Oc2ccc3c(c2)CCCC3)n1	VP16 counter inconclusive (no result: ClpP mod, PINK1 modulator, Epigenetic derep)
S=C(NCCC(c1ccccc1)c1ccccc1)Nc1cccc(Cl)c1	PINK1 modulator inconclusive, VP16 counter 16µM, RORg inh 5µM
CCn1c(CCCOc2ccc(Cl)cc2Cl)n[nH]c1=S	VP16 counter 3.2µM, RORg inh 2.8µM (no result: ClpP mod)
CCN(CC(=O)Nc1ccc(OC)cc1)C(=O)CCc1nc2ccccc2c(=O)[nH]1	none (no result: Epigenetic derep, Sfp inh, VP16 counter, RORg inh)
COC(=O)CCC(=O)NC(=S)Nc1cc(Cl)ccc1Cl	VP16 counter inconclusive, RORg inh 10µM
COc1cccc(-c2c(C(=O)N/N=C/c3ccc(C)s3)nnn2-c2nonc2N)c1	VP16 counter 5.6µM, RORg inh 2.5µM (no result: Epigenetic derep)
O=C(/C=C/c1ccccc1)c1ccc2c3c(cccc13)CC2	VP16 counter 15.8µM, RORg inh 12.6µM
Cc1ccccc1NC(=S)N(CCN1CCCCC1)Cc1ccco1	none (no result: ClpP mod)
CCn1c(C(=O)N2CCCC(C(=O)NCCc3ccc(C)cc3)C2)cc2sccc21 (stereo not drawn)	RORg inh inconclusive (no result: PINK1 modulator)
Cc1csc(NC(=O)c2ccc3c(c2)OCO3)n1	RORg inh inconclusive (no result: ClpP mod, Epigenetic derep)
Cc1cc(/C=N/NC(=O)c2ccc(O)cc2)c(C)n1CC(C)C	RORg inh 7.9µM
Cc1cc(NC(=O)c2ccc3c(c2)C(=O)N(c2cccc(C)c2C)C3=O)no1	VP16 counter 17.8µM, RORg inh inconclusive (no result: Epigenetic derep)
N#CCC(=O)NNC(=S)Nc1ccccc1C(F)(F)F	VP16 counter inconclusive, RORg inh 11.2µM (no result: ClpP mod)
Brc1ccccc1C1=Nn2c(nnc2-c2ccccc2)SC1	Sfp inh 79µM, VP16 counter inconclusive
COc1ccc(C2Nc3ccccc3C(=O)N2c2ccccc2)cc1COc1ccccn1 (stereo not drawn)	ClpP mod 28µM (no result: PINK1 modulator)
